# Where “and” joins values, the source holds several entries; their conditions need not be identical. Identical values can stand only once. Inconclusive results are not listed. A call without a number means that no potency is given here. Unmarked numbers belong to inactive results. Calls of active or inactive are those of the source. The call rests on the fitted dose curve; in most records, active means well fitted inhibition curve with a large enough effect; inconclusive means small, poorly fitted or top-dose-only effect; inactive means flat fitted curve, though single readings scatter.
# Key:
# [1] = qHTS profiling for inhibitors of Plasmodium falciparum proliferation (AID 504749); further: nearly all actives have a fitted effect of over 60% in size; conditions: P. falciparum in erythrocytes, SYBR Green DNA, 72 h
# How it was run: (§1)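 Parasite proliferation within erythrocytes, 72 h exposure. Endpoint: SYBR Green I fluorescence after overnight lysis at room temperature. Controls: 0.29 uM artemisinin, DMSO.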
# 3D7 = test: as above; conditions: P. falciparum in erythrocytes, SYBR Green DNA, 72 h; series mostly up to 28.7 µM
# How it was run: as §1
# 7G8 = test: as above; conditions: P. falciparum in erythrocytes, SYBR Green DNA, 72 h; series mostly up to 28.7 µM
# How it was run: as §1
# AA1029 = test: as above; conditions: P. falciparum in erythrocytes, SYBR Green DNA, 72 h; series mostly up to 28.7 µM
# How it was run: as §1
# AS120 = test: as above; conditions: P. falciparum in erythrocytes, SYBR Green DNA, 72 h; series mostly up to 28.7 µM
# How it was run: as §1
# ATS189 = test: as above; conditions: P. falciparum in erythrocytes, SYBR Green DNA, 72 h; series mostly up to 28.7 µM
# How it was run: as §1
# ATS95 = test: as above; conditions: P. falciparum in erythrocytes, SYBR Green DNA, 72 h; series mostly up to 28.7 µM
# How it was run: as §1
# C2A = test: as above; conditions: P. falciparum in erythrocytes, SYBR Green DNA, 72 h; series mostly up to 28.7 µM
# How it was run: as §1
# CP185 = test: as above; conditions: P. falciparum in erythrocytes, SYBR Green DNA, 72 h; series mostly up to 28.7 µM
# How it was run: as §1
# CP192 = test: as above; conditions: P. falciparum in erythrocytes, SYBR Green DNA, 72 h; series mostly up to 28.7 µM
# How it was run: as §1
# CP201 = test: as above; conditions: P. falciparum in erythrocytes, SYBR Green DNA, 72 h; series mostly up to 28.7 µM
# How it was run: as §1
# CP203 = test: as above; conditions: P. falciparum in erythrocytes, SYBR Green DNA, 72 h; series mostly up to 28.7 µM
# How it was run: as §1
# CP211 = test: as above; conditions: P. falciparum in erythrocytes, SYBR Green DNA, 72 h; series mostly up to 28.7 µM
# How it was run: as §1
# CP191 = test: as above; conditions: P. falciparum in erythrocytes, SYBR Green DNA, 72 h; series mostly up to 28.7 µM
# How it was run: as §1
# CP194 = test: as above; conditions: P. falciparum in erythrocytes, SYBR Green DNA, 72 h; series mostly up to 28.7 µM
# How it was run: as §1
# [2] = at 12.8 µM (top of the series), parasite line A
# [3] = at 12.8 µM (top of the series), parasite line B
# [4] = at 28.7 µM (top of the series), parasite line A
# [5] = at 28.7 µM (top of the series), parasite line B
# Potency means the concentration at half of the fitted maximal effect.
SMILES,"activity, negative = inhibition [1, 2]","activity, negative = inhibition [1, 3]",Potency (3D7),Potency (7G8),Potency (AA1029),Potency (AS120),Potency (ATS189),Potency (ATS95),Potency (C2A),Potency (CP185),Potency (CP192),Potency (CP201),Potency (CP203),Potency (CP211),"activity, negative = inhibition [1, 4]","activity, negative = inhibition [1, 5]",Potency (CP191),Potency (CP194),Potency ([1]; parasite line A),Potency ([1]; parasite line B)
CCCSc1ccc2nc(NC(=O)OC)[nH]c2c1,-19.4%,-12.4%,inactive,inactive,inactive,inactive,inactive,inactive,inactive,inactive,inactive,inactive,inactive,inactive,,,,,,
COc1cc(/C=C/C(=O)N2CCN(CC(=O)N3CCCC3)CC2)cc(OC)c1OC,,,inactive,10 µM (active),inactive,,inactive,inactive,inactive,inactive,inactive,inactive,inactive,inactive,1.12%,8.7%,inactive,inactive,,
Nc1cc(-c2ccncc2)c[nH]c1=O,,,inactive,,inactive,inactive,inactive,inactive,inactive,inactive,inactive,inactive,,inactive,17.9%,15.4%,inactive,inactive,,
CN1[C@@H]2CC[C@H]1CC(OC(c1ccccc1)c1ccccc1)C2 (some centres not stated),,,inactive,5.62 µM (active) and 7.08 µM (active),,12.6 µM (active),,12.6 µM (active),inactive,,inactive,,,,,,8.91 µM (active),,,
c1ccc2sc(SN3CCOCC3)nc2c1,,,inactive,11.2 µM (active),inactive,,inactive,inactive,inactive,inactive,inactive,inactive,inactive,inactive,-12.8%,,inactive,inactive,,
O=C(O)Cc1ccc(-c2ccccc2)cc1,2.72%,-2.57%,inactive,inactive,inactive,inactive,inactive,inactive,inactive,inactive,inactive,inactive,,inactive,,,inactive,inactive,,
NC(=O)C(c1ccccc1)(c1ccccc1)[C@@H]1CCN(CCc2ccc3c(c2)CCO3)C1,,,inactive,11.2 µM (active),,,inactive,,inactive,,inactive,,,,-17.4%,-5.16%,,,,
CCOc1ccc2nc(S(N)(=O)=O)sc2c1,,,inactive,inactive,inactive,inactive,inactive,,inactive,inactive,inactive,inactive,,,-5.98%,,inactive,inactive,,
O=C1CN(/N=C/c2ccc(-c3ccc([N+](=O)[O-])cc3)o2)C(=O)N1,,,,,inactive,inactive,inactive,inactive,inactive,inactive,inactive,,inactive,inactive,-11.3%,-1.58%,7.08 µM (active),inactive,,
Oc1c(Br)cc(Br)c2cccnc12,,,inactive,,inactive,,inactive,inactive,inactive,inactive,inactive,inactive,inactive,inactive,-4.99%,-18.5%,inactive,inactive,,
Cc1nc2ccccc2n1Cc1ccc(Cl)cc1,,,inactive,,,,,inactive,inactive,inactive,inactive,,,,,,,,12.6 µM (active),
Clc1ccccc1-c1nc(-c2ccncc2)no1,,,inactive,10 µM (active),inactive,,inactive,inactive,inactive,inactive,inactive,inactive,,inactive,11.4%,-1.37%,inactive,inactive,,
CN1[C@@H]2CC[C@H]1CC(OC(=O)C(CO)c1ccccc1)C2 (some centres not stated),,,inactive,inactive,inactive,inactive,inactive,inactive,inactive,inactive,inactive,inactive,inactive,inactive,-2.42%,,inactive,inactive,,
CCCCCCCCCCCCCCCC(=O)OC(C)C,,,inactive,inactive,inactive,inactive,inactive,inactive,inactive,inactive,inactive,inactive,,inactive,,,inactive,inactive,,
O=C(O)c1ccccc1Nc1cccc(C(F)(F)F)c1,,,inactive,inactive,inactive,inactive,inactive,inactive,inactive,inactive,,inactive,inactive,inactive,-6.43%,10.3%,,inactive,,
[O-][n+]1ccccc1SSc1cccc[n+]1[O-],,,0.891 µM (active),0.891 µM (active),0.891 µM (active),0.891 µM (active),1.12 µM (active),0.891 µM (active),0.891 µM (active),1.12 µM (active),1.35 µM (active),1.9 µM (active),,1.07 µM (active),,,1.26 µM (active),1.07 µM (active),0.891 µM (active),0.891 µM (active)
